Sampled rows, rich in hits. Any-hit rate of the full collection: about 14%.
Lassa entry inh = inhibitors of Lassa virus binding or cell entry; 1.2% of 300,000 active; Lassa virus pseudotype entry inhibition, cell reporter; Potency, µM (doses to about 37.9 µM), inactives show top-dose activity change, negative = inhibition, actives largely listed as inhibitors; calls by dose curve; tested in HEK293 cells; further: potency means the concentration at half of the fitted maximal effect; nearly all actives have a fitted effect of over 50% in size
HCV inh = inhibitors of hepatitis C virus infection; Potency, µM (titrated, usually from 41.8 µM), inactives show at the highest dose activity change, negative = inhibition, most hits filed as inhibitors; Huh7.5.1 HCVcc-Cre infection, luciferase reporter, 44 h; AID 651820; 3.4% of 340,000 active; further: potency means the concentration at half of the fitted maximal effect
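Reporter virus HCVcc-Cre (~0.5 moi) infects cells exposed to compound; seeding density 1,000 cells/well with 4 h settling beforehand. Luminescence, 15 sec read, taken 44 h post-infection following a 15 min RT substrate incubation.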
Pf growth 96h = P. falciparum growth inhibition at 96 hour, primary screen for plastid delayed-death inhibitors. 6.9% of 320,000 active. P. falciparum luciferase reporter growth, 96 h. Potency, µM (doses to about 28.7 µM), without a hit: top-dose activity change, negative = inhibition, most hits filed as inhibitors; further: potency means the concentration at half of the fitted maximal effect
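Erythrocytes infected with luciferase-expressing P. falciparum were dispensed at 2% hematocrit and 0.05% parasitemia (final), then incubated with compounds 96 hours at 37 C in 5% CO2. Luminescence after detection reagent addition reported growth.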
Marburg entry inh = blocks Marburg virus binding to or entry into cells. Marburg virus pseudotyped entry inhibition, cell reporter. Potency, µM (top dose mostly 37.8 µM), for the others: at the highest dose activity change, negative = inhibition, most hits filed as inhibitors. 1.8% of 300,000 active. AID 540276; calls by dose curve; tested in HEK293 cells; further: potency means the concentration at half of the fitted maximal effect
HCMV antiviral = blocks human cytomegalovirus replication; HFF cells, HCMV-luciferase reporter, 72 h; stronger effect = lower value; activity change, negative = inhibition, % at 57.5 µM; 4.5% of 410,000 active; AID 1259415; in the data active means activity change below about -60%; inconclusive means no clear call, values can overlap the other calls; inactive means above about -39%
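Screen run at 2 compound doses on HFFs infected with reporter HCMV, MOI 1 PFU/cell. Luciferase activity from cell lysates at 72 h post infection gave inhibition relative to buffer-only and Salinomycin wells.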
Pf growth 48h = inhibits P. falciparum growth in the first generation, 48 h; P. falciparum luciferase growth in erythrocytes, 48 h; Potency, µM (doses to about 28.7 µM), inactives show top-dose activity change, negative = inhibition, hits mostly inhibitors; 5.9% of 310,000 active; AID 504832; further: potency means the concentration at half of the fitted maximal effect
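Parasite viability was followed by luminescence of a genomically integrated firefly luciferase. Cultures held 0.1% parasitemia at 2% hematocrit (final), incubated under 5% CO2 at 37 C.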
An asterisk follows results filed as active; ? = inconclusive; / = not tested or not shown; [ ] = remark or other dose. Unless noted, the call rests on the fitted dose curve; in most records, active means well fitted inhibition curve with a large enough effect; inconclusive means small, poorly fitted or top-dose-only effect, or another doubt; inactive means no such curve, though single readings can be large or run the other way. On the % scale 0 is the no-effect control and ±100 the full control effect.

SMILES | Lassa entry inh | HCV inh | Pf growth 96h | Marburg entry inh | HCMV antiviral | Pf growth 48h
O=C(c1cc2c(=O)oc3ccccc3c2s1)N1CCN(c2ccccc2)CC1 | ? | / | / | 7%[46.1 µM] | 7 | /
CC(=O)c1ccc(NC(=O)CSc2ccc3nc(-c4ccccc4)cn3n2)cc1 | ? | / | / | / | 91 | /
COc1ccc2c(CSc3nnc(-c4cccnc4)n3-c3ccccc3F)cc(=O)oc2c1 | -12% | -14% | 6.6µM* | -18% | 12 | ?
Cc1c(Cl)cccc1NC(=O)Cn1cc(C(=O)C2CCCCC2)c2ccccc21 | ? | / | / | ? | -70* | /
COc1ccc(N2C3=[N+](CCCC3)CC2(C)O)cc1 (stereo not drawn) | 3% | 5% | 295% | 4% | -78* | ?
O=c1c2ccccc2nc(/C=C/c2cccc([N+](=O)[O-])c2)n1CCO | ? | ? | -24% | ? | ? | -17%
CC(C)Cc1cc(C(=O)NCc2ccc(Cl)cc2)no1 | -2%[46.1 µM] | / | / | 11%[46.1 µM] | 17 | /
O=C(CCC(=O)c1cccs1)OCc1ccc([N+](=O)[O-])cc1 | / | 21% | -12% | / | 1 | -7%
COc1ccc(CN2CCCC(C(=O)c3ccc(Cl)cc3)C2)c(OC)c1 (stereo not drawn) | ? | ? | ? | ? | 19 | ?
Cc1cc(N2CCN(C(C(=O)NC3CCCC3)C(C)(C)C)CC2)c2ccccc2n1 (stereo not drawn) | / | / | / | / | -25 | /
CCc1ccccc1NC(=O)CSc1nnc(-c2cc(OC)c(OC)c(OC)c2)o1 | 6%[46.1 µM] | / | / | 9%[46.1 µM] | 11 | /
S=C(NCC1CCCO1)N1CCN(c2nc(-c3ccccc3)cs2)CC1 (stereo not drawn) | ? | 10µM* | 55% | ? | -37 | ?
CCc1ccc(NC(=O)CSc2nnc3[nH]c(=O)cc(-c4ccccc4)n23)cc1 | ? | / | / | / | 41 | /
O=C(CCN1CCCCC1=O)NC1CCCc2c1cnn2-c1ccccc1F (stereo not drawn) | / | 5% | ? | / | -25 | 26%
COc1ccc(CCCN2CCC(CN3C(=S)NC[C@@H]3Cc3ccccc3)CC2)cc1OC | / | -92% | / | / | -26 | /
COc1cc2cc(CN(CCc3ccccc3C)C(=S)NCCCN(C)C)c(=O)[nH]c2cc1OC | ? | ? | ? | ? | -36 | 13µM*
COc1cc(CNc2ncnc3c2ncn3[C@H]2CN(Cc3ccc(Cl)cc3)C[C@@H](CO)O2)cc(OC)c1OC | / | / | / | / | 50 | /
Cn1c(=O)[nH]c(=O)c2c1nc(N1CCc3ccccc3C1)n2CCSc1nc2ccccc2s1 | 18% | -12% | 57% | 2% | -17 | 5.2µM*
CC(C)(CNC(=O)c1cc([N+](=O)[O-])ccc1N1CCC(Cc2ccccc2)CC1)N1CCOCC1 | / | ? | ? | / | -63* | 9.3µM*
O=C(c1ccc(F)cc1)N1CC(=O)N2[C@@H](CO)[C@@H](c3ccc(Br)cc3)[C@@H]2C1 | / | / | / | / | -1 | /
Cc1cccc(N(Cc2ccccc2)C(=O)CN2C(=O)NC3(CCCC3)C2=O)c1 | / | -10% | ? | / | ? | ?
CC(OC(=O)c1ccc(OCC2CCCO2)cc1)C(=O)N(C)Cc1ccccc1 (stereo not drawn) | ? | -4% | 4.7µM* | 9% | -6 | 3.3µM*
CCOc1ccc(CCN2C(=S)N([C@@H](CC(C)C)CN3CCCC3CN3C(=S)NC[C@@H]3CC(C)C)C[C@@H]2Cc2ccccc2)cc1 (stereo partly drawn) | / | 5.6µM* | / | / | 3 | /
Cc1cc(C)c2nc(NC(=O)c3ccc(S(=O)(=O)N4CCCC4)cc3)sc2c1 | -5%[46.1 µM] | / | / | / | 5 | /
Cc1ccc(NC(=O)CN2C(=O)CC(c3ccc(F)cc3)=Nc3ccccc32)cc1F | 6%[46.1 µM] | / | / | / | -81* | /
SMILES | Lassa entry inh | HCV inh | Pf growth 96h | Marburg entry inh | HCMV antiviral | Pf growth 48h
COCCN(C(=S)Nc1ccc(OC)c(Cl)c1)C1CCN(C(C)C)CC1 | -12% | ? | ? | ? | ? | 10%
CN(C)c1cc(O)c(C(=S)Nc2ccccc2)c(N(C)C)c1 | 10% | 11µM* | 2% | ? | 40 | ?
Cc1cccc(C(=O)NCC(=O)OCc2nc(N)nc(Nc3ccccc3C)n2)c1 | / | 4% | / | / | 137 | /
COc1ccc(C2C(C#N)=C(N)N(c3sc4c(c3C#N)CCCC4)C3=C2C(=O)CC(C)(C)C3)cc1OC (stereo not drawn) | ? | ? | 5.2µM* | ? | -3 | /
CCOC(=O)[C@@H]1CSCCS(=O)(=O)N1C(=O)[C@H](Cc1ccccc1)NC(=O)OC(C)(C)C | / | / | / | / | -5 | /
CC(=O)Oc1cc(C(F)(F)F)ccc1C(=O)O | / | / | 6%[12.8 µM] | / | / | 9%[12.8 µM]
CC1=C(C(=O)N2CCN(c3ccc(Cl)cc3)CC2)C2(CCC(C)CC2)OC1=O (stereo not drawn) | -17%[46.1 µM] | / | / | ? | 19 | /
COc1cc(OC)c(NC(=O)c2cc3ccccc3cc2O)cc1Cl | ? | 32µM* | / | ? | -81* | /
CN(C)C(CNC(=O)C1CCN(S(=O)(=O)c2cc(Cl)ccc2Cl)CC1)Cc1ccccc1 (stereo not drawn) | / | ? | / | / | -26 | /
Cc1ccc(N2C(=O)c3ccccc3C2C(=O)c2ccc(C)c(C)c2O)cc1 (stereo not drawn) | ? | -29% | 5.2µM* | -7% | -13 | ?
CN(C)c1ccc(NC(=S)c2ccccn2)cc1 | 0.89µM* | 11% | -20% | 0.82µM* | -91* | -55%
Cc1cc(=O)nc2c3ccccc3n(C(C)C(=O)Nc3c(F)c(F)c(F)c(F)c3F)n12 (stereo not drawn) | 9% | ? | 0% | 5% | 25 | 3.3µM*
CCOC(=O)c1cc(-c2ccc(C)cc2)n(CCC(=O)Nc2ccc(OC)c(OC)c2)c1C | / | / | / | ? | -10 | /
COc1ccc(C)cc1S(=O)(=O)N(C)CC(=O)NC1CC1 | 0% | 22% | ? | 20% | 14 | /
COc1ccc(C2Nc3ccccc3C(=O)N2Cc2ccccc2)cc1COc1ccc(Cl)cc1Cl (stereo not drawn) | / | / | 6% | / | / | 1.7µM*
COc1cccc(C2=NC(C)(CC(=O)NCc3ccccc3F)ON2C)c1 (stereo not drawn) | / | / | / | / | -10 | /
COc1ccc(S(=O)(=O)N2CCOCC2)cc1NC(=O)C1CC(=O)N(c2ccc3c(c2)OCCO3)C1 (stereo not drawn) | / | / | / | / | 0 | /
COc1ccc(NC(=O)COC(=O)c2cccn2C)cc1S(=O)(=O)N1CCCCC1 | 9%[46.1 µM] | ? | / | ? | -69* | /
COc1ccccc1CNC(=O)C1CCN(c2nn3c(=O)cc(C)nc3s2)CC1 | -25%[46.1 µM] | / | / | 1%[46.1 µM] | -5 | /
CCC(C)NC(=O)CSc1ccc(S(=O)(=O)N2CCN(Cc3ccccc3)CC2)cn1 (stereo not drawn) | / | -29% | 9.3µM* | / | ? | ?
O=C(NCCCN1CCCCCC1)c1cc2c(=O)oc3ccccc3c2s1 | 15%[46.1 µM] | ? | 23% | 10%[46.1 µM] | 5 | 2.9µM*
